Laboratory results published in PubChem BioAssay AID1650 (Southern Research Specialized Biocontainment Screening …, 2009).
Results with a measured potency or affinity are listed apart. The source made the active and inactive calls. The rule behind the calls is not given here.

experiment: mammalian cell viability reduction – secondary assay, cytotoxicity control for West Nile virus antiviral project, dose response (AID 1650); details: Mammalian host cell viability, cytotoxicity counter-screen; series mostly up to 10 µM; viability: at the top concentration

Row | Structure (SMILES) | viability
1 | COc1ccc(-c2ccc(C#N)c(SCC(=O)Nc3sc4c(c3C#N)CCC4)n2)cc1OC | 70.6% (inactive)
2 | CN1C2CCC1/C(=C\c1ccccc1)C(=O)/C2=C\c1ccccc1 | 71.7% (inactive)
3 | O=C(CSCc1ccc(Cl)cc1)Nc1ccc2c(c1)OCCO2 | 94.9% [at 20 µM] (inactive)
4 | CCn1nc(C)c(CN2CCc3c([nH]c4ccccc34)C2c2ccc(F)c(OC)c2)c1C (stereo not given) | 87.8% [at 20 µM] (inactive)
5 | O=C(CSc1nc2ccccc2c(=O)n1-c1ccc(F)cc1)Nc1ccc2c(c1)CCC2 | 73.5% [at 20 µM] (inactive)
6 | CCN(CC)CCCNC(=S)N1CCN(c2nc(-c3ccccc3)cs2)CC1 | 86.9% (inactive)
7 | O=C1Nc2cc(C(=O)NCCCN3CCOCC3)ccc2S/C1=C/c1cccc(Cl)c1 | 81.9% [at 20 µM] (inactive)
8 | O=C(COc1ccc(Cl)cc1)NCCSCc1cccc(Cl)c1 | 90.4% [at 20 µM] (inactive)
9 | Cc1c(NC(=O)COC(=O)c2cc(-c3ccc(-c4ccccc4)cc3)nc3ccccc23)c(=O)n(-c2ccccc2)n1C | 73.5% [at 5 µM] (inactive)
10 | CN(C)CCCN(C(=O)c1ccco1)c1nc2ccc(Cl)cc2s1 | 83.3% (inactive)
11 | COc1ccc(OCc2cccc(C(=O)Nc3ccc(CN4CCCCC4)cc3)c2)cc1 | 85.2% [at 20 µM] (inactive)
12 | O=C(CSc1nc2ccccc2c(=O)n1-c1ccc(F)cc1F)Nc1ccc(N2CCOCC2)cc1 | 86% [at 20 µM] (inactive)
13 | Cc1ccc(S(=O)(=O)c2c(N)n(CCCN(C)C)c3nc4ccccc4nc23)cc1 | 87% [at 20 µM] (inactive)
14 | C/C(N)=C(/C#N)C(=O)COC(=O)c1cc(-c2cccc(Br)c2)nc2ccccc12 | 75.5% (inactive)
15 | COc1cc([C@H]2c3[nH]c4ccccc4c3C[C@H]3C(=O)N4[C@@H](c5cc(OC)c(OC)c(OC)c5)c5[nH]c6ccccc6c5C[C@H]4C(=O)N23)cc(OC)c1OC | 77.5% [at 20 µM] (inactive)
